Laboratory results reported in PubChem BioAssay (NCATS).
Inconclusive results are not listed. The source made the active and inactive calls. The call rests on the fitted dose curve; in most records, active means well fitted inhibition curve with a large enough effect; inconclusive means small, poorly fitted or top-dose-only effect; inactive means flat fitted curve, though single readings scatter.

Test: P-glycoprotein substrates identified in KB-8-5-11 adenocarcinoma cell line, qHTS therapeutic library screen (AID 1346987); further: nearly all actives have a fitted effect of over 65% in size
Settings: KB-8-5-11 (P-gp overexpressing) viability, CellTiter-Glo, 72 h; series mostly up to 44.5 µM; activity change, negative = cytotoxicity: at the top concentration
Summary of the method: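 KB-8-5-11: colchicine-selected sub-line of KB-3-1 over-expressing P-gp; assay medium lacked colchicine. 72 h drug exposure at 37 degree C, CellTiter-Glo.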
On the % scale 0 is the no-effect control and ±100 the full control effect.

Compound | outcome | activity change, negative = cytotoxicity
COC(=O)C(CC1(O)c2ccccc2N2C(=O)C(C)(C)N(O)C21)n1cnc2ccccc2c1=O (stereo not given) | inactive [at 17.3 µM] | –
OC[C@H]1O[C@@H](OCc2ccccc2)[C@H](O)[C@@H](O)[C@@H]1O | inactive | –
OC[C@H]1O[C@@H](OCCc2ccccc2)[C@H](O[C@@H]2OC[C@@H](O)[C@H](O)[C@H]2O)[C@@H](O)[C@@H]1O | inactive [at 17.3 µM] | –
C/C=C/C=C/C1=C2C(=O)C3(C)C4C(C(=O)CC(O)/C=C/C)=C(O1)C1(C)C2C2(C)OC1(O)C4(C)OC23O (stereo not given) | – | -5.21% [at 17.3 µM] (inactive)
C=C1C(O)C(O)C2(CC3C(C)=CCC4C(C)(C(=O)O)CCCC34C)OC2C1O (stereo not given) | – | 8.49% (inactive)
Cc1c(C)c(NCC(=O)N(C)C2CCN(Cc3ccc(C(N)=O)cc3)CC2)c(C)c(C)c1N | inactive | –
CC(=O)OCC1OC(OC2COC(OC3COC(OC4C(OC5C(CO)OC(OC6CCC7(C)C(CCC8(C)C7CC=C7C9CC(C)(C)CCC9(C(=O)OC9OC(CO)C(O)C(O)C9OC9OCC(OC%10OCC(O)(CO)C%10O)C(O)C9O)C(O)CC78C)C6(C)C)C(O)C5O)OCC(O)C4O)C(O)C3O)C(O)C2O)C(OC(=O)/C=C/c2ccccc2)C(O)C1OC(C)=O (stereo not given) | – | 0.531% [at 5.11 µM] (inactive)
COC(=O)C(CC1(OC(=O)C(C)C)c2ccccc2N2C(=O)C(C)(C)N(O)C21)n1cnc2ccccc2c1=O (stereo not given) | – | -6.25% [at 17.3 µM] (inactive)
CC[C@@H]1[C@H]2CCCCN3C(=O)C[C@H]([C@@H]4[C@H]1OC(=O)[C@H]4C)[C@@H]23 | – | 6.73% (inactive)
CC(=O)NC1CC(=O)C23C(=O)NC(Cc4c[nH]c5ccccc45)C2C(C)=C(C)C(O)C3/C=C/CC(C)/C=C(/C)C(O)C1O (stereo not given) | – | 2.46% [at 17.3 µM] (inactive)
COc1cc(O)cc(C)c1C(=O)O[C@H]1[C@@H](O)[C@@H](n2ccc(=O)[nH]c2=O)O[C@@H]1CO | inactive [at 17.3 µM] | –
CC1C2=CC(=O)OC2(O)CC2C1C(OC(=O)c1ccccc1)C(OC(=O)c1ccccc1)C1(O)C2(C)CCC(O)C1(C)C(=O)O (stereo not given) | – | 5.87% [at 17.3 µM] (inactive)
CCCN1CCC[C@@H](c2cccc(S(C)(=O)=O)c2)C1 | – | -5.3% (inactive)
COc1cc(CO)cc(OC)c1O[C@@H]1O[C@H](CO)[C@@H](O)[C@H](O)[C@H]1O | inactive | –
CC(=O)O[C@H]1C[C@@]2(C)[C@@H](CC[C@H]3[C@@]4(C)C=CC(=O)[C@@H](C)[C@@H]4[C@H](OC(C)=O)C(=O)[C@@]32C)/C1=C(\CCC=C(C)C)C(=O)O | inactive [at 17.3 µM] | –
C[C@@H]1C[C@@H](O)[C@@]23CO[C@]2(CO)C[C@@H](O)CC3[C@@]12CC(c1ccoc1)OC2=O (stereo not given in full) | – | 4.87% (inactive)
C=C1CCC(OC(C)=O)C2(C)CC3OC(=O)C(C)=C3CC12 (stereo not given) | – | -4.92% (inactive)
CC(C)=CCC[C@](C)(O[C@@H]1O[C@H](CO[C@@H]2OC[C@H](O)[C@H](O)[C@H]2O)[C@@H](O)[C@H](O)[C@H]1O)[C@H]1CC[C@]2(C)[C@@H]1[C@H](O)C[C@@H]1[C@@]3(C)CC[C@H](O[C@@H]4O[C@H](CO)[C@@H](O)[C@H](O)[C@H]4O[C@@H]4O[C@H](CO)[C@@H](O)[C@H](O)[C@H]4O)C(C)(C)[C@@H]3CC[C@]12C | inactive [at 17.3 µM] | –
CC1(CO)CCCC2(C)C1C(OC(=O)c1ccccc1)CC1C(=O)OCC12O (stereo not given) | inactive | –
CC(=O)N[C@H]1[C@H](O[C@H]2CC[C@]3(C)C4CC=C5[C@@H]6CC(C)(C)CC[C@]6(C(=O)O)[C@H](O)C[C@@]5(C)[C@]4(C)CC[C@H]3C2(C)C)O[C@H](CO)[C@@H](O)[C@@H]1O (stereo not given in full) | – | -2.27% [at 17.3 µM] (inactive)

Compound | outcome | activity change, negative = cytotoxicity
CNC(C)C(=O)NC(C(=O)N1CCCC1C(=O)Nc1cccc2ncccc12)C(C)C (stereo not given) | inactive | –
O=C(Nc1cc(-c2ccccc2)nn1-c1ccccc1F)c1ccc([N+](=O)[O-])cc1 | – | -21.4% (inactive)
C=C1C(=O)O[C@@H]2C[C@]3(C)[C@@H](CCC(C)=O)[C@@H]3C[C@H]12 | – | -3.03% (inactive)
C=C1C2(C)CC3C4(C)OC(C5OC56C4=CC(=O)OC6(C)C)C3(C)C13C(=O)OC(C)C3(O)C2=O (stereo not given) | – | 4.6% [at 17.3 µM] (inactive)
C[C@@H]1O[C@@H](O[C@H]2[C@H](O)[C@@H](O[C@@H]3O[C@H](CO)[C@H](O)[C@H](O)[C@H]3O)[C@H](O[C@H]3CC[C@@]4(C)C(CC[C@]5(C)C4CC=C4[C@@H]6CC(C)(C)CC[C@]6(C(=O)O[C@@H]6O[C@H](CO)[C@@H](O)[C@H](O)[C@H]6O)CC[C@]45C)C3(C)C)O[C@@H]2C(=O)O)[C@H](O)[C@H](O)[C@H]1O (stereo not given in full) | – | 2.63% [at 9.29 µM] (inactive)
C=C(COC(=O)CC(C)C)C1Cc2cc(C(C)=O)ccc2O1 (stereo not given) | inactive | –
O=C(C[C@@H]1C(C(=O)O)=CO[C@@H](O[C@@H]2O[C@H](CO)[C@@H](O)[C@H](O)[C@H]2O)/C1=C\CO)OCCc1ccc(O)c(O)c1 | inactive [at 17.3 µM] | –
COc1ccc(C(=O)OC2C3C=COC(OC4OC(CO)C(O)C(O)C4O)C3C3(CO)OC23)cc1OC (stereo not given) | – | 9.26% [at 17.3 µM] (inactive)
CC1(C)CC[C@]2(C(=O)OC3OC(CO)C(O)C(O)C3O)CC[C@]3(C)C(=CCC4[C@@]5(C)C[C@@H](O)[C@H](OC6OC(C(=O)O)C(O)C(O)C6O)C(C)(C)C5CC[C@]43C)[C@@H]2C1 (stereo not given in full) | – | 8.55% [at 9.29 µM] (inactive)
CC(C)c1ccc2c(c1)C(O)CC1C(C)(C(=O)O)CCCC21C (stereo not given) | – | 5.92% (inactive)
O=C(O)Cc1cn([C@@H]2OC[C@@H](O[C@@H]3O[C@H](CO)[C@@H](O)[C@H](O)[C@H]3O)[C@H](O)[C@H]2O[C@@H]2O[C@H](CO)[C@@H](O)[C@H](O)[C@H]2O)c2ccccc12 | inactive [at 17.3 µM] | –
C=C1C(O)CCC2(C)CC3(OC)OC(=O)C(C)=C3CC12 (stereo not given) | inactive | –
C=C1CC2C3(C)C=CC(=O)OC(C)(C)C3CC(OC(C)=O)C2(C)C2C(=O)OC(C)C(=O)C12C (stereo not given) | – | 0.368% [at 17.3 µM] (inactive)
CCCC1=CC2=C(CO1)C(=O)C(C)(O)C(OC(=O)c1c(C)cc(OC)cc1O)C2 (stereo not given) | – | 2.68% [at 17.3 µM] (inactive)
Cc1ccccc1-n1nc(-c2c(-c3ccc(F)cc3)nn3c2NC[C@@H](CO)C3)ccc1=O | – | -5.93% (inactive)
O=C(/C=C/c1ccccc1)O[C@@H]1[C@@H](CO)O[C@@](CO)(O[C@H]2O[C@H](CO)[C@@H](O)[C@H](O)[C@H]2O)[C@H]1O | – | 9.6% [at 17.3 µM] (inactive)
C=C(C(=O)O)C1CC(O)C2(C)CCCC(C)(O)C2C1 (stereo not given) | inactive | –
CC1=CC2=C(C)C(=O)[C@](C)(O)[C@H](O)C2=CO1 | inactive | –
O=C1C[C@@]2(C(=O)N1)C(=O)N(Cc1ccc(Br)cc1F)C(=O)c1cccn12 | inactive | –
C=Cc1ccc(O[C@@H]2O[C@H](CO[C@@H]3O[C@@H](C)[C@H](O)[C@@H](O)[C@H]3O)[C@@H](O)[C@H](O)[C@H]2O)cc1 | inactive [at 17.3 µM] | –
